Structures can show the parent of a compound that is named as a salt. ± gives the standard deviation of the averaged measurements.
The compounds below were run on E. coli TESEC Mtb Alr (assay: growth (OD600 after 10 h); higher = more growth (less inhibition)). Settings: arabinose 10000 nM; compound 0.1 mM; raw OD600 reference: median of DMSO wells 0.264, cell-free background 0.041.
Experimental: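 TESEC Mtb Alr E. coli, or the Alr+ wild-type control, in 384-well plates with Prestwick library compounds at 0.1 mM and 1% DMSO, across arabinose induction levels of 1E3 to 1E7 nM. Growth is read as OD600 after 10 h at 37 °C in triplicate biological replicates.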
`Cc1onc(-c2c(F)cccc2Cl)c1C(=O)N[C@@H]1C(=O)N2[C@@H]1SC(C)(C)[C@@H]2C(=O)O` [Flucloxacillin sodium] was tested, and the growth was 0.26 ± 0.0097. Compound `CN(C/C=C/c1ccccc1)Cc1cccc2ccccc12` [Naftifine hydrochloride] has a growth of 0.04317 ± 0.00021. `COc1ccccc1Oc1c(NS(=O)(=O)c2ccc(C(C)(C)C)cc2)nc(-c2ncccn2)nc1OCCO` [Bosentan] gave a growth of 0.269 ± 0.014. With `O=C(O)CCC(=O)Nc1ccc(S(=O)(=O)Nc2nccs2)cc1` [Succinylsulfathiazole] the growth was 0.264 ± 0.0094. `NC(=O)OCC(O)COc1ccc(Cl)cc1` (centres undefined) [Chlorphensin carbamate] was tested, and the growth was 0.2846 ± 0.0028. `C(=C\c1ccccc1)/CN1CCN(C(c2ccccc2)c2ccccc2)CC1` [Cinnarizine] showed a growth of 0.251 ± 0.014. Work on `Cc1ccccc1OCC(O)CO` (centres undefined) [Mephenesin] yielded a growth of 0.261 ± 0.016. `O=C(O)CN(CCN(CC(=O)O)CC(=O)O)CCN(CC(=O)O)CC(=O)O` [Pentetic acid] was tested, and the growth was 0.03913 ± 0.00012. `CC(=O)OCC(=O)[C@@]1(OC(C)=O)[C@@H](C)C[C@H]2[C@@H]3C[C@H](F)C4=CC(=O)C=C[C@]4(C)[C@@]3(F)[C@@H](O)C[C@@]21C` [Diflorasone Diacetate] showed a growth of 0.162 ± 0.0026. In the case of `O=C1C(CC[S+]([O-])c2ccccc2)C(=O)N(c2ccccc2)N1c1ccccc1` (centres undefined) [Sulfinpyrazone], the growth is reported as 0.241 ± 0.006. For `O=C(CCNNC(=O)c1ccncc1)NCc1ccccc1` [Nialamide], the growth was 0.276 ± 0.0091. `C[N+]1(C)CCC(=C(c2ccccc2)c2ccccc2)CC1` [Diphemanil methylsulfate] showed a growth of 0.255 ± 0.01. Compound `Cc1ccc(C)c(OCCCC(C)(C)C(=O)O)c1` [Gemfibrozil] has a growth of 0.22 ± 0.0045. Compound `O=C1CCc2cc(OCCCCc3nnnn3C3CCCCC3)ccc2N1` [Cilostazol] has a growth of 0.1826 ± 0.00091. Compound `COc1cc(C(=O)NCc2ccc(OCCN(C)C)cc2)cc(OC)c1OC` [Trimethobenzamide hydrochloride] has a growth of 0.254 ± 0.011. Compound `Cc1nnc(SCC2=C(C(=O)O)N3C(=O)[C@@H](NC(=O)Cn4cnnn4)[C@H]3SC2)s1` [Cefazolin sodium salt] has a growth of 0.24 ± 0.0064. For `N#Cc1ccc(C(c2ccc(C#N)cc2)n2cncn2)cc1` [Letrozole], the growth was 0.253 ± 0.0064. Work on `CCOc1nc2cccc(C(=O)O)c2n1Cc1ccc(-c2ccccc2-c2nnn[nH]2)cc1` [Candesartan] yielded a growth of 0.285 ± 0.0054. `CC(CNC1CCCCC1)OC(=O)c1ccccc1` (centres undefined) [Hexylcaine hydrochloride] showed a growth of 0.273 ± 0.0072. For `C#C[C@]1(O)CC[C@H]2[C@@H]3CCC4=Cc5oncc5C[C@]4(C)[C@H]3CC[C@@]21C` [Danazol], the growth was 0.174 ± 0.022. `CC1CC(OC(=O)c2ccccc2O)CC(C)(C)C1` (centres undefined) [Homosalate] was tested, and the growth was 0.263 ± 0.019. `CCOc1ccc2c(c1)C(C)=CC(C)(C)N2` [Ethoxyquin] was tested, and the growth was 0.249 ± 0.007. `CN(C)CCN(Cc1ccc(Cl)cc1)c1ccccn1` [Chloropyramine hydrochloride] was tested, and the growth was 0.265 ± 0.0041. `COc1ccc([C@@H]2CC(=O)c3c(O)cc(O[C@@H]4O[C@H](CO[C@@H]5O[C@@H](C)[C@H](O)[C@@H](O)[C@H]5O)[C@@H](O)[C@H](O)[C@H]4O)cc3O2)cc1O` [Hesperidin] was tested, and the growth was 0.251 ± 0.0089. Compound `CO[C@H]1C[C@H](O[C@H]2[C@H](C)[C@@H](O[C@@H]3O[C@H](C)C[C@H](N(C)C)[C@H]3OC(C)=O)[C@@H](C)C[C@@]3(CO3)C(=O)[C@H](C)[C@@H](OC(C)=O)[C@@H](C)[C@@H](C)OC(=O)[C@@H]2C)O[C@@H](C)[C@@H]1OC(C)=O` [Troleandomycin] has a growth of 0.0495 ± 0.0021. For `CCCCCN(CCCCC)C(=O)C(CCC(=O)O)NC(=O)c1ccc(Cl)c(Cl)c1` (centres undefined) [Lorglumide sodium salt], the growth was 0.114 ± 0.0014. Compound `CC(Oc1ccccc1)C(=O)N[C@@H]1C(=O)N2[C@@H]1SC(C)(C)[C@@H]2C(=O)O` (some centres undefined) [Phenethicillin potassium salt] has a growth of 0.266 ± 0.0071. Work on `C#C[C@]1(O)CC[C@H]2[C@@H]3CCC4=CC(=O)CC[C@@H]4[C@H]3CC[C@@]21C` [Norethindrone] yielded a growth of 0.221 ± 0.012. For `CC[C@H](C)[C@H](N)C1=N[C@H](C(=O)N[C@@H](CC(C)C)C(=O)N[C@H](CCC(=O)O)C(=O)N[C@H](C(=O)N[C@H]2CCCCNC(=O)[C@H](CC(N)=O)NC(=O)[C@@H](CC(=O)O)NC(=O)[C@H](Cc3cnc[nH]3)NC(=O)[C@@H](Cc3ccccc3)NC(=O)[C@H]([C@@H](C)CC)NC(=O)[C@@H](CCCN)NC2=O)[C@@H](C)CC)CS1` [Bacitracin], the growth was 0.252 ± 0.0038.
